# Shown is part of a subset that was picked to be rich in hits.
# TDP-43 tox inh – qHTS of TDP-43 Inhibitors: NCGC Sytravon Library Screen; yeast TDP-43 toxicity rescue, BacTiter-Glo growth, 24 h; Potency, µM (highest dose often 46.1 µM), usual class: activators; hit rate 0.45% among 45,000; AID 1347073, 2019; active = well fitted activation curve with a large enough effect; note: 0% is about no effect; nearly all actives have a fitted effect of over 55% in size
#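 TDP-43-expressing yeast, pregrown in raffinose, seeded at OD600 0.02 in galactose medium with compound for 24 hr at 30 deg C. Growth read by BacTiter-Glo luminescence, so rescue of toxicity appears as activation.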
# Numbers without * were called inactive; i = inactive. Potency is the fitted concentration of half-maximal effect.
SMILES,TDP-43 tox inh
COc1ccc(-c2nc(CNS(=O)(=O)c3ccccc3)cs2)cc1,i
Cc1ccc(C)c(C2C(=O)c3ccccc3C2=O)c1,i
COc1ccccc1CNC(=O)C1CCCCN1S(=O)(=O)c1ccccc1 (stereo unspecified),i
COc1ccc(CSCC(=O)Nc2ccccc2)cc1[N+](=O)[O-],i
CCCc1nc2nc(C)c(NS(=O)(=O)c3ccc(CC(C)C)cc3)c(=O)n2[nH]1,i
COc1ccc2cc(S(=O)(=O)N3CCCC3)ccc2c1,i
COc1ccccc1OCC(=O)NCCSCc1ccccc1Cl,i
Cn1c(SCC(=O)Nc2sccc2C#N)nnc1C1CC1,i
CCC(=O)OCc1cc(=O)oc2ccc3ccccc3c12,i
COC(=O)c1sc(N)c(C(=O)OC)c1COC(=O)C12CC3CC(CC(O)(C3)C1)C2,i
O=C(N/N=C/c1ccc(OC(F)F)cc1)C1=COCCO1,i
COc1ccc(/C=C/C(=O)O)cc1Cl,11.2µM*
[O-][n+]1cccc2c(Br)cc(Br)c(O)c21,7.94µM*
COCCNC(=O)C1CCCN(C(=O)C2(c3ccc(Cl)cc3)CCCC2)CC1 (stereo unspecified),i
COc1ccccc1CNC(=O)Cc1ccc(OC)c(OC)c1,i
CCOc1cc(-c2nc3ccccc3s2)ccc1O,22.4µM*
Cc1ccc(C)c(Nc2c([N+](=O)[O-])c(=O)oc3ccccc23)c1,i
O=C(c1ccc(C(F)(F)F)cc1)C1CCCN(C(=O)CCc2cnccn2)C1 (stereo unspecified),i
O=C(NC(=S)Nc1ccc2c(c1)OCCO2)c1cccc(Br)c1,12.6µM*
COc1ccc(C(=O)Nc2ccc([N+](=O)[O-])cn2)c(OC)c1,i
COc1ccc(NC(=O)COC(=O)CN2C(=O)C3CC=CCC3C2=O)c([N+](=O)[O-])c1 (stereo unspecified),i
CCC(C)N(C(=O)c1csnn1)C(C(=O)NC1CCCC1)c1c(F)cccc1Cl (stereo unspecified),i
CCCCC(=O)NCc1ccccc1Cl,i
Cc1ccc(-c2csc(C(C)(O)c3cccc(F)c3)n2)cc1C (stereo unspecified),i
CC(=O)CSc1ncnc2scc(-c3ccc(F)cc3)c12,i
SMILES,TDP-43 tox inh
CC(=O)Nc1ccc(OCCOc2ccccc2C(C)=O)cc1,i
c1ccc(-c2nc(N3CCOCC3)sc2-c2ccccc2)cc1,25.1µM*
Fc1ccc(-c2csc(N3CCOCC3)n2)cc1,i
Cc1cccc(OCCC(=O)Nc2ccc(F)c(Cl)c2)c1,12.6µM*
CCCc1ccc(OCC(=O)Nc2sc3c(c2C(=O)OC)CCCCC3)cc1,i
COc1cc(OC)nc(C(NC(=O)C2CCN(Cc3c[nH]c4ccccc34)CC2)c2ccc(Cl)cc2)n1 (stereo unspecified),i
O=C(N/N=C/c1ccc(O)c(O)c1)NC12CC3CC(CC(C3)C1)C2,i
COc1ccc(N2CCC(CNC(=S)Nc3cccc(C)c3)C2)cc1 (stereo unspecified),14.1µM*
Cc1cc(NC(=O)c2cccc([N+](=O)[O-])c2)n(-c2ccccc2)n1,i
COc1ccc(NC(=O)C2(C)CCCN2C(=O)C(C)C)cc1OC (stereo unspecified),i
O/N=C/c1ccccc1Oc1ccc(Cl)cc1,17.8µM*

# From PubChem BioAssay
